Bioassay records as filed in PubChem.
A selection: hits, their analogues and other compounds. The true share with any hit is near 21%.
Pf growth 48h: Primary qHTS for delayed death inhibitors of the malarial parasite plastid, 48 hour incubation. P. falciparum luciferase growth in erythrocytes, 48 h. Potency, µM (doses to about 28.7 µM), actives largely listed as inhibitors. 310,000 compounds, 5.9% hits
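Firefly luciferase activity from engineered P. falciparum reports growth; inhibitors lower the luminescent signal. Cultures contained 2% hematocrit erythrocytes at 0.1% final parasitemia.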
Pf growth 96h: Primary qHTS for delayed death inhibitors of the malarial parasite plastid, 96 hour incubation; P. falciparum luciferase reporter growth, 96 h; Potency, µM (top dose mostly 28.7 µM), hits mostly inhibitors; 320,000 compounds, 6.9% hits; AID 504834, 2011
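96 h incubation, 37 C, 5% CO2, of luciferase-reporter P. falciparum-infected RBCs (2% hematocrit, 0.05% parasitemia final) with test compounds; endpoint luminescence.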
Shiga inhibitor: A qHTS for Small Molecule Inhibitors of Shiga Toxin | 290,000 compounds, 9.2% hits | Vero cells, Shiga toxin protein synthesis inhibition reporter | AID 2315, 2010 | inhibition, % at 38.7 µM; in the data active means inhibition mostly above about 28%, no sharp cut-off; inactive means mostly below about 43%
Cycloheximide cs: Cycloheximide Counterscreen for Small Molecule Inhibitors of Shiga Toxin; cell reporter, cycloheximide protein synthesis inhibition counterscreen; max response, %; 300,000 compounds, 12% hits; in the data active means max response mostly above about 13%, no sharp cut-off; inactive means mostly below about 14%; further: read at 38.3 µM for the half of the compounds with a filed dose
HCV inhibitor: qHTS Assay for Inhibitors of Hepatitis C Virus (HCV); Huh7.5.1 HCVcc-Cre infection, luciferase reporter, 44 h; Potency, µM (titrated, usually from 41.8 µM), most hits filed as inhibitors; 340,000 compounds, 3.4% hits; AID 651820, 2012
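After 44 h co-culture of compound, cells and HCVcc-Cre (~0.5 moi), substrate is added for 15 min at room temperature and luciferase measured over 15 sec. Cells were seeded at 1,000/well and pre-cultured 4 h.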
AMA1-RON2 inh: qHTS for Inhibitors of AMA1-RON; Towards Development of Antimalarial Drug Lead: Primary Screen. Potency, µM (top dose mostly 58.2 µM), hits mostly inhibitors. 360,000 compounds, 0.2% hits. AlphaScreen AMA1-biotinylated RON2 peptide binding; further: nearly all actives have a fitted effect of over 45% in size
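AMA1 (3D7) with his tag at 25 nM final met compounds first, then biotinylated RON2 peptide at 25 nM; detection used donor plus acceptor beads, 10 µg/mL apiece, read by AlphaScreen after 30 min at room temperature.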
Large screens that a line does not name were inactive. Unless noted, the call rests on the fitted dose curve; in most records, active means well fitted curve in the direction sought with a large enough effect; inconclusive means small, poorly fitted or top-dose-only effect, or another doubt; inactive means no such curve, though single readings can be large; an effect the other way counts as inactive or inconclusive.

COc1ccc(-c2nc(C(=O)NCCCN3CCOCC3)cc3c2[nH]c2ccccc23)cc1OC	Pf growth 48h inconclusive, Pf growth 96h 5.2µM, HCV inhibitor 13µM
Cc1cc(C)cc(OC(C)C(=O)Nc2ccccc2C(=O)NCc2cccnc2)c1 (configuration not stated)	Pf growth 48h inconclusive, Pf growth 96h inconclusive, HCV inhibitor inconclusive
Cc1cc(OCC(=O)N[C@@H](CSCc2ccccc2)C(=O)O)c2c(C)c(C)c(=O)oc2c1	Pf growth 48h inconclusive, Pf growth 96h 10µM
CCOC(=O)c1cnn2c1[nH]c(=O)c1ccccc12	Pf growth 96h 9.3µM
COc1ccc(OC(C)C(=O)Nc2cccc(F)c2)cc1 (configuration not stated)	Pf growth 96h 1µM
O=C1Nc2ccccc2O/C1=C\c1c(F)cccc1Cl	Pf growth 48h inconclusive, HCV inhibitor 10µM
CC1CN(C(NC(=O)c2ccccc2)C(Cl)(Cl)Cl)CC(C)O1 (configuration not stated)	none
COc1ccc(-c2nc3n(n2)C(c2ccncc2)C(C(N)=O)=C(C)N3)cc1 (configuration not stated)	Pf growth 96h inconclusive
COc1ccc(CCNC(=O)CCS(=O)(=O)c2ccc3nc(C)sc3c2)cc1OC	none
COc1ccc(C(=O)Nc2sc3c(c2C(=O)NCc2ccco2)CCCC3)cc1OC	Pf growth 96h 3.3µM, HCV inhibitor inconclusive (no result: Pf growth 48h)
Cc1c(NS(=O)(=O)c2ccc(Br)cc2)c(=O)n(-c2ccccc2)n1C	Pf growth 96h inconclusive, Cycloheximide cs 17
CCOC(=O)C1(Cc2ccccc2)CCCN(CCCn2cccn2)C1 (configuration not stated)	Pf growth 48h inconclusive
Cc1ccc(-c2nc3cc(N)ccc3o2)cc1Br	Pf growth 96h 4.7µM, Cycloheximide cs 39 (no result: Shiga inhibitor)
S=C(Nc1ccc2nsnc2c1)N1CCCCC1	Shiga inhibitor 42, Cycloheximide cs 11
CC1CC(=O)Nc2ccccc2N1C(=O)CSc1nnnn1C(C)C (configuration not stated)	none (no result: Shiga inhibitor, Cycloheximide cs)
Cc1nc2cc(NC(=O)NCc3ccco3)ccc2n1C	Shiga inhibitor 85, Cycloheximide cs 41 (no result: Pf growth 96h)
CC(C)C[C@H]1CN(CCCC[C@H]2CNC(=O)C(=O)N2CC2CCCCC2)C(=O)C(=O)N1Cc1ccccc1	none (no result: Pf growth 48h, Pf growth 96h, Shiga inhibitor, Cycloheximide cs, HCV inhibitor)
CC1(c2ccccc2)NC(=O)N(CC(=O)N2CCN(S(=O)(=O)c3cccc(C(F)(F)F)c3)CC2)C1=O (configuration not stated)	none (no result: Pf growth 48h, Pf growth 96h, Shiga inhibitor, Cycloheximide cs)
O=C(Nc1ccc(S(=O)(=O)N2CCOCC2)cc1)c1ccccc1F	Pf growth 48h inconclusive
COc1ccc(S(=O)(=O)N2c3ccccc3OCC2C(C)(C)C)cc1 (configuration not stated)	Pf growth 48h 12µM, Pf growth 96h 15µM
O=C(NCc1cccnc1)c1noc2c1CCCC2	Pf growth 96h inconclusive
Cc1cc(C)n(C(=O)c2cc3c(s2)CCCC3)n1	Shiga inhibitor 89
CCn1ccc(C(=O)Nc2ccc(Cl)cn2)n1	Cycloheximide cs 39.1 (no result: Pf growth 48h)
CNC(=O)N(O)C1N(/N=C/c2c(F)cccc2Cl)C(=S)SC1(C)C (configuration not stated)	none
CCc1ccc(-c2cc(C)no2)cc1S(=O)(=O)N1CCN(c2ccc(C(C)=O)cc2)CC1	Pf growth 48h inconclusive, HCV inhibitor 6.31µM
